High-throughput results as filed in PubChem BioAssay.
This excerpt belongs to a sample that is enriched for hits.
Pf Dd2 inh: inhibitors of Plasmodium falciparum Dd2 growth | P. falciparum Dd2 growth, SYBR Green, 72 h | Potency, µM (series often up to 28.9 µM), for the others: top-dose activity, negative = inhibition, hits mostly inhibitors | 120,000 compounds, 4.3% hits | AID 1347417; active = well fitted inhibition curve with a large enough effect;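 note: plate controls were DMSO vehicle for no effect and reference drug for full effect; nearly all actives have a fitted effect of over 65% in size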
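Readout: SYBR Green fluorescence, 485 nm excitation, 535 nm emission, after ~16 h lysis at 37C. Before that, Dd2-infected red cells (2.5% hematocrit) grew 72 h with compound, 29 uM top final concentration.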
Starred values were filed as active, the others as inactive; [ ] = dose if it differs, or a comment. Potency is the fitted concentration of half-maximal effect.

How did C=CCn1cc(CN2CCOc3c(O)cc(-c4cccc(Cl)c4)cc3C2)cn1 do in these assays?
Pf Dd2 inh: 11µM*

Results for O=C(O)c1cccc2c1CCN2C(=O)c1ccc(F)cc1 ?
Pf Dd2 inh: 8%

Results for COc1ccccc1CN1CC[C@H](c2nc3ccc(C(F)(F)F)cc3[nH]2)C1 ?
Pf Dd2 inh: 8.9µM*

Results for CC(=O)N[C@H]1CC[C@]2(C)CCC([C@H](C)C(=O)NCc3ccc(F)cc3)[C@H](O)[C@H]2[C@@H]1C (stereo not given in full) ?
Pf Dd2 inh: inactive

Results for COc1ccccc1CN1CCCC(CN(CCN(C)C)C(=O)c2ccccc2OC)C1 (stereo not given) ?
Pf Dd2 inh: inactive

What do the screens show for `CCc1ccc(-n2c(N3CCN(c4cccc(C)c4C)CC3)nc3ccccc3c2=O)cc1`?
Pf Dd2 inh: 11µM*

How did COCCN1CCC(N2CCN(S(=O)(=O)c3ccc(C(F)(F)F)cc3)CC2)C1=O (stereo not given) do in these assays?
Pf Dd2 inh: -2%

How did CCn1ccnc1CN1CCCC(CNC(=O)c2cccc(OC)c2OC)C1 (stereo not given) do in these assays?
Pf Dd2 inh: -21%

Results for O=C(NCc1ccccc1)C1Cn2cccc2C(=O)N1Cc1cccnc1 (stereo not given) ?
Pf Dd2 inh: 8%

Results for CC(=O)c1cc(C(=O)N2C[C@@H](C(=O)O)[C@H](c3ccccc3)C2)c(=O)[nH]c1C ?
Pf Dd2 inh: 0%

How did COC1C(=O)N(c2cccc(F)c2)C12CCN(C(=O)c1cnc(C)cn1)CC2 (stereo not given) do in these assays?
Pf Dd2 inh: -8%

Results for O=C(O)c1cc(-n2c(/C=C\c3ccc(F)cc3)nc3ccccc3c2=O)ccc1Cl ?
Pf Dd2 inh: -12%

Results for COCc1ccc2c(c1)c(OC(C)(C)C(=O)NCC(F)(F)F)nn2Cc1ccccc1 ?
Pf Dd2 inh: inactive

Results for CCc1ccc(CNC(=O)c2cc(-c3ccc(Br)s3)nc3ccccc23)cc1 ?
Pf Dd2 inh: inactive

Results for CC1(c2ccccc2)N(Cc2ccccc2)C(=O)OC12CCN(C(=O)COc1ccccc1)CC2 (stereo not given) ?
Pf Dd2 inh: -17%

How did Cc1ccc(Nc2c(-c3cccnc3)nc3ccc(C)cn23)cc1 do in these assays?
Pf Dd2 inh: -12%

How did CCC(CC)C(=O)Nc1ccc([C@H]2OCC(=O)N(C)[C@@H]2CO)cc1 do in these assays?
Pf Dd2 inh: 0%[44.1 µM]

Results for O=C1NCCCCCN(C(=O)CC2CCCCC2)[C@@H]2C[C@@H](C(=O)N3CCc4ccccc4C3)C[C@H]12 ?
Pf Dd2 inh: 7.1µM*

How did COc1ccc(-c2nc(C)nc3c2CCN(Cc2cccn2C)CC3)cc1 do in these assays?
Pf Dd2 inh: inactive

How did O=C1Cc2c(-c3ccc(N4CCOCC4)cc3)n[nH]c2CN1CCc1ccncc1 do in these assays?
Pf Dd2 inh: -9%[44.1 µM]

What do the screens show for `CC1CCN(C(=O)c2c(NC(=O)c3ccccc3Cl)sc3c2CCC(C(C)(C)C)C3)CC1` (stereo not given)?
Pf Dd2 inh: 11µM*

Results for CCCn1ccc2sc(C)c(C(=O)NC3CCCC3)c2c1=O ?
Pf Dd2 inh: inactive

What do the screens show for `Cc1ccc(NC(=O)CN2C(=O)C(C)(C)c3ccccc32)cc1`?
Pf Dd2 inh: -12%

Results for COc1ccccc1CN1CC(c2noc(-c3cc(C)cc(C)c3)n2)CC1=O (stereo not given) ?
Pf Dd2 inh: inactive

What do the screens show for `O=C1CC2CCCC(C1)N2C(=O)c1ccc(Cl)cc1`?
Pf Dd2 inh: -28%[44.1 µM]

What do the screens show for `COc1ccc(CNc2nc3c(S(=O)(=O)c4ccccc4)nnn3c3ccc(Cl)cc23)cc1`?
Pf Dd2 inh: -11%

What do the screens show for `O=C1NCCCCCCN(C(=O)c2ccoc2)[C@H]2C[C@H](C(=O)N3CCN(c4ccccn4)CC3)C[C@@H]12`?
Pf Dd2 inh: inactive

Results for CN1CCc2[nH]cnc2C12CCN(C(=O)c1cc(=O)[nH]c3ccccc13)CC2 ?
Pf Dd2 inh: -1%

How did Cc1ccc(-n2nc(C)c3c(C(=O)O)cc(C)nc32)cc1 do in these assays?
Pf Dd2 inh: 5%

What do the screens show for `Cc1ccccc1NS(=O)(=O)c1ccc2[nH]cc(C(=O)NCCc3ccccc3)c(=O)c2c1`?
Pf Dd2 inh: 11µM*

Results for O=C1N(C2CCCCC2)C[C@H]2CN(Cc3cccc(OC(F)(F)F)c3)CCN12 ?
Pf Dd2 inh: -12%[44.1 µM]

Results for COc1ccc(C2Cn3cnc(C(=O)N4CCC(C(=O)Nc5cccc(F)c5)CC4)c3CO2)cc1 (stereo not given) ?
Pf Dd2 inh: -26%

Results for CCOc1ccc(NC(=O)c2c(NCc3ccc(C)o3)sc3c2CCC(C)C3)cc1 (stereo not given) ?
Pf Dd2 inh: 11µM*

Results for O=C(Cn1nnnc1CN1CCCC1)N1CCN(C2CCc3ccccc3C2)CC1 (stereo not given) ?
Pf Dd2 inh: -11%

What do the screens show for `COc1ccc(-c2noc(-c3nc(-c4ccccc4F)no3)n2)cc1OC`?
Pf Dd2 inh: 22%

How did Cc1nc([C@@H]2CN(C(=O)C3CC3)C[C@H]2C(N)=O)n[nH]1 do in these assays?
Pf Dd2 inh: 10%

What do the screens show for `CC1CCC(NC(=O)c2cc3c(Cl)nc4ccccc4c3s2)CC1` (stereo not given)?
Pf Dd2 inh: 27%

What do the screens show for `OCC1CN(c2ccncn2)CC12CCN(Cc1cccc(F)c1F)CC2` (stereo not given)?
Pf Dd2 inh: inactive

What do the screens show for `O=C(NCc1ccccc1F)c1ccc(CSc2nc3cccnc3n2Cc2ccccc2)cc1`?
Pf Dd2 inh: -16%

Results for CCN1CCN(c2ncc3c(n2)CCN(Cc2cc(Br)cs2)C3)CC1 ?
Pf Dd2 inh: 13µM*

Results for CCNC(=O)c1c(C)oc2c1CN(Cc1ccc(Br)o1)CC2 ?
Pf Dd2 inh: 7.9µM*

What do the screens show for `O=C(N1CCCCC1)N1CCCC1c1nnc2n1CCNC2` (stereo not given)?
Pf Dd2 inh: -6%

How did Fc1cccc(-c2cc3c(cn2)CN(Cc2ccncc2)CCN3)c1 do in these assays?
Pf Dd2 inh: inactive

What do the screens show for `COc1cccc(CN2C[C@@H](CO)[C@H](c3nc(C)no3)C2)c1OC`?
Pf Dd2 inh: inactive

How did Cc1ccc2c(c1)N1C(=O)OC[C@@H]1CCN(C(=O)CC(C)C)C2 do in these assays?
Pf Dd2 inh: inactive

Results for COc1ccc(-c2nn(C)c3sc(C(=O)N4CCN(c5ccccc5F)CC4)cc23)cc1OC ?
Pf Dd2 inh: -11%

What do the screens show for `COc1cc(NC(=O)c2cc3c(N4CCSCC4)nc(C)cn3n2)cc(OC)c1OC`?
Pf Dd2 inh: inactive

What do the screens show for `CCN1CCN(CCCNC(=O)Cn2c(-c3cccs3)cc3ccccc32)CC1`?
Pf Dd2 inh: -17%

What do the screens show for `CCC(Sc1nc2c(sc3ccccc32)c(=O)n1CCc1ccccc1)C(=O)N(CC)CC` (stereo not given)?
Pf Dd2 inh: 24%

What do the screens show for `COc1ccc(S(=O)(=O)N2CCCC(Cn3c(C4CC4)nc4cccnc43)C2)cc1` (stereo not given)?
Pf Dd2 inh: inactive

How did COc1ccc(C(=O)N2CCC(N3C(=O)C(OC)C34CCOCC4)CC2)c(OC)n1 (stereo not given) do in these assays?
Pf Dd2 inh: 8%

What do the screens show for `CN(CC(=O)N1CCC(C)(c2noc(C3CC3)n2)CC1)S(=O)(=O)c1ccc2c(c1)oc(=O)n2C`?
Pf Dd2 inh: inactive

What do the screens show for `O=C(Cn1cc(S(=O)(=O)c2ccccc2)c(=O)c2cc(Cl)ccc21)Nc1ccc2c(c1)OCO2`?
Pf Dd2 inh: 8.9µM*

Results for CCCNC(=O)C1CCN(c2ncnc3c2nc2n3CCCCC2)CC1 ?
Pf Dd2 inh: -9%

How did Cn1c(=O)c2c(nc(SCC(=O)Nc3ccc(F)cc3F)n2Cc2ccccc2)n(C)c1=O do in these assays?
Pf Dd2 inh: -11%
